Screens as filed in PubChem BioAssay.
An excerpt weighted towards active compounds, which were near 6.8% of everything screened.
HCV NS3h FP – hepatitis C NS3 helicase inhibition, primary screen. NS3h Cy5-dT15 DNA binding, fluorescence polarization. inhibition, % at 100 µM. 16,000 compounds, 1.6% hits. AID 687043;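 active means inhibition above the average over every tested compound plus 3 SD, cut at about 40% in these data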
Cy5 interf NS3h – Cy5 fluorescence interference, HCV helicase counter-screen | 16,000 compounds, 6% hits | fluorescence interference ratio at 100 µM | Cy5-dT15 DNA with NS3h; actives lie on both sides; signal over control mean, under 1 quenches | AID 720488;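 active means compound fluorescence over control fluorescence at most 0.8, a quencher, or at least a set upper limit, an enhancer; inactive means ratio between 0.8 and the set upper limit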
A number is an active result; . = inactive.

SMILES | HCV NS3h FP | Cy5 interf NS3h
CCc1ccccc1N1C(=O)/C(=C/c2cc(C)n(-c3cccnc3)c2C)C(=O)NC1=S | . | 1.2
COc1cccc(N2C(=O)/C(=C/c3ccc(O)c(O)c3)SC2=S)c1 | . | .
CCOc1ccccc1NC(=O)CN(c1cccc([N+](=O)[O-])c1)S(=O)(=O)c1ccccc1 | . | .
COc1ccc(/C=C2/SC(=S)N(C(C)C)C2=O)cc1OC | . | .
O=C(Cc1ccc(Cl)cc1)Nc1cccnc1 | . | 0.714
Cc1nc2sc3c(c2c(=O)n1-n1cccc1)CCCC3 | . | .
CC(CNC(=O)c1cccs1)c1ccccc1 (centres undefined) | . | .
O=C(CCN1C(=O)/C(=C/c2cccs2)SC1=S)Nc1nc2ccccc2s1 | . | 0.71
Cc1ccc(S(=O)(=O)N2CCN(S(=O)(=O)c3ccc(C)cc3)C2c2ccc(N(C)C)cc2)cc1 | . | .
COc1ccc(CNC(=O)Cc2ccc(Cl)cc2)cc1 | . | .
COc1ccc2c(c1[N+](=O)[O-])CCC/C2=N\OC(=O)c1ccccc1SC | . | 0.63
Cc1nc2cc(-c3ccccc3Cl)[nH]n2c(=O)c1Cl | . | .
Cc1ccccc1OCC(=O)Nc1ccc(-c2ccccc2)cc1 | . | .
COc1ccccc1C(=O)O/N=C1\CCCc2c1ccc(OC)c2[N+](=O)[O-] | . | 0.74
O=C(O/N=C\c1ccc([N+](=O)[O-])cc1)c1cccs1 | . | 0.75
CCOC(=O)C1=C(C)N=c2s/c(=C\c3ccc(N(C)C)o3)c(=O)n2C1c1ccc(OCC)cc1 (centres undefined) | . | 0.8
CC(C)(C)NC(=O)c1ccc(-c2ccc(Br)cc2)o1 | . | .
O=C(Nc1ccc(-c2cnc(-c3ccc(NC(=O)c4ccccc4Cl)cc3)nc2)cc1)c1ccccc1Cl | . | 0.72
CCOc1ccc(C(=O)Nc2cccc([N+](=O)[O-])c2)cc1Cl | . | 0.57
c1ccc(-c2noc(C(c3ccccc3)c3ccccc3)n2)cc1 | . | .
Cc1cccc(NC(=O)CSc2nsc(SCC(=O)Nc3cccc(C)c3)n2)c1 | . | .
O=C(CC1c2ccccc2Oc2ccccc21)NCCOc1ccccc1 | . | 0.67
COC(=O)c1ccc(C(=O)OC)c(NC(=O)Cc2ccccc2[N+](=O)[O-])c1 | . | 0.776
CN(C)c1ccc(/C=N\N2C(=O)/C(=C/c3ccc(N(C)C)cc3)SC2=S)cc1 | . | .
Cc1ccc(OCCOCCOc2ccc(/C=c3\sc4nc5ccccc5n4c3=O)cc2)cc1 | . | 1.3
SMILES | HCV NS3h FP | Cy5 interf NS3h
O=C(O)c1cnn2c1NC(c1ccc(Br)cc1)CC2C(F)(F)F (centres undefined) | . | 0.79
COC(=O)c1ccc(NC(=O)c2ccc(OC)cc2)cc1 | . | .
Cc1ccc(C(=O)N/C(=C\c2cn(-c3ccccc3)nc2-c2ccc(F)cc2)C(=O)NCc2cccnc2)cc1 | . | .
COC(=O)C1=C(C)N(c2ccc(F)cc2)C(=O)/C1=C\c1ccc(OCC(=O)NCC2CCCO2)cc1 (centres undefined) | . | .
O=C1OC(/C=C/c2ccccc2)=NC/1=C/c1ccccc1 | . | 0.782
COc1cc(/C=C/c2[nH]c(=O)[nH]c(=O)c2[N+](=O)[O-])cc(Br)c1OCc1ccccc1 | . | .
N#C/C(=C\c1ccco1)c1nc(-c2ccc(Cl)c(Cl)c2)cs1 | . | .
O=C(Nc1ccc(/C=C/C(=O)c2cccs2)cc1)c1ccc(Br)cc1 | . | .
CN(C)CCn1c2ccccc2c2nc3ccc([N+](=O)[O-])cc3cc21 | . | 0.74
CCOc1cc(C=C2C(=O)NC(=S)NC2=O)ccc1OCCOc1ccccc1OC | . | .
COc1cc(C2CC(C(F)(F)F)n3ncc(C(=O)N4CCN(Cc5ccccc5)CC4)c3N2)cc(OC)c1OC (centres undefined) | . | .
Cc1ccc(OCC(=O)Nc2ccc(C)cc2[N+](=O)[O-])cc1 | . | .
CC(C)(C)c1cc(CN2CCN(CCN)CC2)cc(C(C)(C)C)c1O | . | .
CCOc1cc(C2C3=C(CC(C)(C)CC3=O)NC3=C2C(=O)c2ccccc23)ccc1O (centres undefined) | . | 1.2
CCOC(=O)c1c(NC(=O)c2cc3n(n2)C(C(F)(F)F)CC(c2ccco2)N3)sc(C)c1C (centres undefined) | . | 0.75
Cc1ccc(S(=O)(=O)N(Cc2ccccc2)Cc2ccccc2)cc1 | . | .
CC1CC/C(=C\C=C\N(C)C)C(=O)/C1=C/C=C/N(C)C (centres undefined) | . | 0.72
Cc1ccc(OCCNC(=O)Cc2cccc3ccccc23)cc1 | . | .
CC(=O)Nc1ccc(S(=O)(=O)NN2C(=O)c3ccccc3C2=O)cc1 | . | .
CC1CCN(CCCCOc2c(Cl)cccc2Cl)CC1 | . | 0.79
Cc1c(NC(=O)C(Cc2ccccc2)N2C(=O)c3ccccc3C2=O)c(=O)n(-c2ccccc2)n1C (centres undefined) | . | .
CN1C(=O)C(=Cc2ccc(OCc3cccc(C(=O)O)c3)cc2)C(=O)N(C)C1=O | . | .
COc1cc(/C=N\n2cnnc2)ccc1OCCOc1ccc(C(C)(C)C)cc1 | . | .
CC(C)(C)NC(=O)c1cc2nc(-c3ccccc3)cc(C(F)(F)F)n2n1 | . | 0.57
CN1C(=O)/C(=C\c2ccsc2)SC1=S | . | 0.69
SMILES | HCV NS3h FP | Cy5 interf NS3h
CSc1ccccc1N1C(=O)C2CC(C)=C(C)CC2C1=O (centres undefined) | . | .
O=C(Cn1cnc([N+](=O)[O-])n1)Nc1ccc(F)cc1F | . | 0.76
CCOc1ccc(N(CC(=O)Nc2ccc(C(C)C)cc2)S(C)(=O)=O)cc1 | . | .
CC(CCC(=O)Nc1nc2ccccc2s1)CC(=O)Nc1nc2ccccc2s1 (centres undefined) | . | .
O=C1c2ccc(-c3nc4ccccc4c(=O)o3)cc2C(=O)N1c1c[nH]c(=O)[nH]c1=O | 41 | .
Cc1ccc(S(=O)(=O)Nc2cc(-c3cccc(C)c3)[nH]n2)cc1 | . | .
COc1ccc2c(c1)CC/C(=C\c1ccccc1)C2=O | . | .
O=C1NN(c2ccc(F)cc2)C(=O)/C1=C\c1ccc(-c2cccc(C(=O)O)c2)o1 | . | .
N#Cc1c(N)nc(SCC(=O)c2ccccc2)c(C#N)c1-c1ccc(Cl)cc1 | . | .
COC(=O)CN(c1cc(Cl)cc(Cl)c1)S(C)(=O)=O | . | .
CCN1C(=O)C(=Cc2ccc(-c3cccc(C(=O)O)c3)o2)C(=O)N(CC)C1=S | 53.5 | 1.23
CCOC(=O)C1=C(C)N=c2s/c(=C\c3ccc([N+](=O)[O-])o3)c(=O)n2C1c1ccc(OCC)cc1 (centres undefined) | . | .
O=C1NC(=S)N(c2ccc(Cl)cc2)C(=O)C1=Cc1ccsc1 | . | .
COc1ccc(Cl)cc1C(=O)N(Cc1ccccc1)C(C)C | . | .
O=C1NC(=O)N(c2ccccc2F)C(=O)/C1=C/c1ccc(OCc2cccc(C(=O)O)c2)cc1 | . | .
Cc1ccc2ccc(S(=O)(=O)n3nc(C)cc3C)cc2c1 | . | .
Cc1cc(C)cc(N2C(=O)/C(=C/c3ccc(Oc4ccc([N+](=O)[O-])cn4)cc3)C(=O)NC2=S)c1 | . | .
CCOc1ccccc1/C=C1/C(=O)NN(c2ccc(C)c(Cl)c2)C1=O | . | 0.74
COc1ccc(C2CC(C(F)(F)F)n3nc(C(=O)NCc4cccs4)cc3N2)cc1OC (centres undefined) | . | .
N/C(=N/OC(=O)c1cccc(Br)c1)c1ccncc1 | . | .
O=C1C(=Cc2cccc(Cl)c2)C(=O)c2ccccc21 | . | .
CC(C)(CO)C(O)C(=O)NCc1ccc(C(=O)O)cc1 (centres undefined) | . | .
CCN(CC)c1ccc(NC(=O)c2ccc(I)cc2)cc1 | . | 1.3
c1cncc(CNc2cccc(-c3nc4ccccc4s3)c2)c1 | . | .
O=C(NCc1ccccc1Cl)/C(=C\c1cccc(Br)c1)NC(=O)c1ccccc1 | . | .
